Experimental data: PubChem BioAssay AID463173 (ICCB-Longwood Screening Facility, Harvard Medical School, 2010)
Out of some 52,000 compounds screened, about 4,300 (8.3%) were called active. The entries come from a sample that favours actives as a whole. A number with no mark means an inactive call. Cut-off read from the data, not from the text of the source: active = survival mostly below about 52% (no sharp cut-off); inactive = mostly above about 56%.

system: DeltatarO mutant; assay: growth inhibition of S. aureus wild type versus tarO mutant, primary screen, teichoic acid synthesis inhibitors, RN4220, OD600 (AID 463173); details: OD600, 18 h, hits give low values, screened at 18.75 µg/mL (by protocol)

| SMILES | survival |
| --- | --- |
| CC(=O)N1c2ccc(S(=O)(=O)NCC3CCC(C(=O)NCCC(C)C)CC3)cc2CC1C (configuration not stated) | 102% |
| COc1ccc(C(=O)Nc2ccc3nc(N4CCCCC4)cc(C)c3c2)c(OC)c1 | 44% (active) |
| COc1ccc(NC(=O)c2cc3c(C)nn(-c4ccccc4)c3s2)c(OC)c1 | 59% |
| Cc1ccccc1NS(=O)(=O)c1ccc2c(c1)NC(=O)CCS2 | 64% |
| COc1ccc(NC(=O)C2CCN(S(=O)(=O)c3c(C)noc3/C=C/c3cccs3)CC2)cc1 | 90% |
| CC(C)c1nc2ccc(C(=O)NCCCN3CCN(c4ccccc4)CC3)cc2o1 | 120% |
| O=C(Nc1ccc(C(F)(F)F)cc1)c1cc(S(=O)(=O)N2CCCc3ccccc32)ccc1F | 101% |
| COc1ccccc1C(=O)c1cn(CC(=O)Nc2ccccc2F)c2nc(C)ccc2c1=O | 71% |
| Cc1ccc(NC(=O)Cn2c(=O)n(CCCCC(=O)NCc3ccc4c(c3)OCO4)c(=O)c3ccccc32)cc1 | 72% |
| CC(=O)Nc1ccccc1-c1nc2ccccc2n(CC(=O)Nc2cccc(C)c2C)c1=O | 117% |
| CCOC(=O)c1[nH]c(C)c(CCC(=O)NCc2ccc(OC(C)C)cc2)c1C | 80% |
| O=C(NC1CCCCCC1)C1CCN(C(=O)N2CCOc3ccc(Cl)cc32)CC1 | 46% (active) |
| Cc1ccc(C2CCN(C(=O)Nc3ccc(Cl)c(Cl)c3)C2)cc1 (configuration not stated) | 20% (active) |
| O=C(CSCc1cc(=O)c2cc(F)ccc2[nH]1)Nc1ccccc1Cl | 94% |
| COc1ccc(CC(=O)NCc2ccc3c(c2)CCN3C(=O)c2ccc(Cl)cc2)cc1OC | 86% |
| Cc1ccc(NC(=O)/C(C#N)=C/c2cc(C)n(-c3ccc(Br)cc3)c2C)cc1C | 65% |
| Cc1cc(N(CCO)Cc2ccccc2)n2nc(-c3ccc(C(C)(C)C)cc3)nc2n1 | 48% |
| CC1(C)CC2(CC(C)(C)NC(=O)N2)NC(=O)N1 | 89% |
| O=C(c1ccccc1)N(Cc1ccco1)Cc1cccs1 | 41% (active) |
| CCCCN(CCCC)c1nc(-c2ccccc2)nc2ccccc12 | 30% |
| Cc1ccc(NC(=O)CCC(=O)N2Cc3ccccc3Oc3ncccc32)c(C)c1 | 99% |
| COc1cc(NC(=O)Cc2noc3ccccc23)cc(OC)c1OC | 57% |

| SMILES | survival |
| --- | --- |
| Cc1ccc(Cl)cc1NS(=O)(=O)c1ccc2oc(=O)c3ncn(C)c3c2c1 | 124% |
| C=CCn1c(SC(C)C)nc2sc3c(c2c1=O)CCCC3 | 71% |
| Cn1c(=O)c2c(-c3ccccc3Br)n(CCc3ccccc3)cc2n(C)c1=O | 45% (active) |
| COc1ccc(-n2nc3ccc(NC(=O)c4cccc(OCCC(C)C)c4)cc3n2)cc1 | 121% |
| Cc1ccc2nc(N3CCN(c4cccc(C)c4C)CC3)c3nnnn3c2c1 | 81% |
| Cc1cccc(OCC(=O)Nc2ccc(Cl)c(-c3nc4ncccc4o3)c2)c1C | 62% |
| O=S(=O)(c1ccc2nc(Nc3ccc(Br)cc3F)ccc2c1)N1CCCC1 | 117% |
| COc1cccc(CNC(=O)CCc2c(C)nn(-c3ccc(N4CCOCC4)nn3)c2C)c1 | 100% |
| CCc1ccccc1NC(=O)C1CCN(S(=O)(=O)c2ccccc2)CC1 | 56% |
| CCOC(=O)c1ccc2nc(C)cc(Nc3cccc(C(=O)O)c3)c2c1 | 173% |
| N#CC(C#N)=Cc1cn(-c2ccccc2)nc1-c1ccccc1 | 68% |
| COc1cccc2cc(C(=O)NCCc3c(C)[nH]c4ccc(F)cc34)c(=O)oc12 | 53% |
| COc1ccc(OC)c(-c2noc(N3CCN(c4ccc(Cl)cc4)CC3)n2)c1 | 88% |
| CNC(=O)C1CCC(Cn2c(=O)c3sccc3n(CC(=O)Nc3cc(C)cc(C)c3)c2=O)CC1 (configuration not stated) | 70% |
| CCc1nnc(NC(=O)c2nc(S(C)(=O)=O)ncc2Cl)s1 | 66% |
| CCOC(=O)c1cc2c(=O)n3ccccc3nc2n(CC(C)C)c1=NC(=O)C(C)(C)Oc1ccc(Cl)cc1 | 31% (active) |
| COc1cc(Cl)c(C)cc1NC(c1ccccc1)c1nnc(-c2ccccc2Cl)o1 (configuration not stated) | 69% |
| Oc1c(C(c2ccccc2Cl)N2CCOCC2)sc2nc(-c3ccco3)nn12 (configuration not stated) | 0% (active) |
| CCOc1ccccc1NC(=O)C(=O)NCCc1sc(-c2cccc(F)c2)nc1C | 90% |
| Cc1ccc(C)c(N2CCN(C(c3ccccc3)c3nnc(-c4ccccc4)o3)CC2)c1 (configuration not stated) | -5% (active) |
| Cc1ccc(C)c(NC(=O)CSc2ncc3c(n2)-c2ccc(Cl)cc2N(C)S3(=O)=O)c1 | 74% |
| Cc1ccccc1OCC(=O)Nc1nnc(S(=O)(=O)N(C)c2ccccc2)s1 | 67% |

| SMILES | survival |
| --- | --- |
| CCC1/C(=N\O)CC(c2ccco2)NC1c1ccco1 (configuration not stated) | 84% |
| O=C(Cc1ccccc1)Nc1c(C(=O)c2ccccc2)oc2ccccc12 | 3% (active) |
| CCOC(=O)N1CCc2c(sc(NCc3sccc3C)c2C(=O)Nc2ccccc2OCC)C1 | 94% |
| COc1ccc(NC(=O)c2cc(S(=O)(=O)N3CCCCC3)cn2C)cc1Cl | 78% |
| CC(C)(C)c1ccc(C(=O)NCC(c2cccnc2)N2CCc3ccccc3C2)cc1 (configuration not stated) | 98% |
| O=C1CCSc2ccc(S(=O)(=O)Nc3cccc(C(F)(F)F)c3)cc2N1 | -2% (active) |
| CCOC(=O)c1ccc(NC2=CC(c3ccc(F)cc3)N(c3ccc(C(=O)OCC)cc3)C2=O)cc1 (configuration not stated) | 66% |
| CCc1ccc(C2c3c(-c4ccccc4)n[nH]c3C(=O)N2c2ccc(C(=O)O)cc2)cc1 (configuration not stated) | 48% (active) |
| CCc1ccc(CNC(=O)c2cc3c(=O)oc4ccc(C)cc4c3s2)cc1 | 82% |
| CCc1cc(=O)oc2c(C)c3c(cc12)CN(CCc1ccccc1OC)CO3 | 51% |
| COC(=O)NCc1c(C)nn(-c2ccccc2)c1-n1cccc1 | 96% |
| Cc1cn(C)c(CC(=O)Nc2cccc(Cl)c2C)c1C(=O)O | 99% |
| Cc1noc(Cn2c(=O)c3cc4c(cc3n(CC(=O)Nc3ccccc3F)c2=O)OCO4)n1 | 77% |
| Cc1oc(-c2ccc(Cl)cc2)nc1CN1CCCC(C(=O)NCc2ccc(Cl)cc2)C1 (configuration not stated) | 59% |
| Cc1ccc(C)c(N2CCN(c3nc4ccccc4n4nnnc34)CC2)c1 | 92% |
| CC(C(=O)NCc1ccccc1)n1ccc2cc(S(=O)(=O)N3CCCC3)ccc21 (configuration not stated) | 20% (active) |
| CCCN1C(C(=O)c2ccccc2)=C(OC(=O)c2ccc(F)cc2)c2ccccc2S1(=O)=O | 31% (active) |
| CCN(C(=O)CCS(=O)(=O)c1cccc2nsnc12)c1cccc(C)c1 | 74% |
| Cc1ccc(NC(=O)Cn2c(=O)n(Cc3nc(-c4ccccc4)no3)c(=O)c3cc4c(cc32)OCO4)c(C)c1 | 62% |
| Cc1ccc(NC(=O)Nc2cccs2)c(C)c1 | 91% |
| Cc1ccc(C(=O)c2oc3ccccc3c2NC(=O)c2cc(-c3ccccc3)on2)cc1 | 77% |
| Cc1ccc(S(=O)(=O)Nc2nnc(CC(C)(C)C)s2)cc1 | 87% |

| SMILES | survival |
| --- | --- |
| Cc1ccccc1-n1nc(CO)c(C(=O)NCc2cccs2)n1 | 79% |
| CCC(=O)N1CCc2cc(S(=O)(=O)NC(Cc3ccccc3)C(=O)Nc3ccc(C)cc3)ccc21 (configuration not stated) | 64% |
| CN(c1ncnc2c1c(-c1ccccc1)cn2-c1cccc(Cl)c1)C1CCCCC1 | 83% |
| COc1ccc(NC(=O)c2c(NC(=O)COc3ccccc3)sc3c2CCC(C)C3)cc1 (configuration not stated) | 120% |
| COc1cc(NC(=O)C(Cc2ccccc2)NS(=O)(=O)c2cccc3nsnc23)cc(OC)c1 (configuration not stated) | 72% |
| CCCOc1ccc(-c2cccc(NS(=O)(=O)c3cc(OC)ccc3OC)c2)nn1 | 99% |
| CC(C)CCNC(=O)CSc1c2c(nc3ccc(Cl)cc13)CCCC2 | 51% (active) |
| CCc1ccccc1NC(=O)C(=O)c1cc(C)n(-c2ccccc2F)c1C | 87% |
| Cc1ccccc1C(=O)N1CCN(CCc2ccccn2)CC1 | 49% |
| Cc1ccc2c(=O)c(C(=O)c3ccc(F)cc3)cn(CC(=O)Nc3ccc4c(c3)OCCO4)c2n1 | 77% |
| Cc1ccc(C(=O)O)cc1NC(=O)c1nsc2ccccc12 | 103% |
| CC(C)(C)C(=O)NCCc1nc2ccccc2n1CCCCOc1ccc(Cl)cc1 | 18% (active) |
| Cc1ccc(NS(=O)(=O)c2cn(C)c(C)n2)c(Br)c1 | 69% |
| CCOc1ccc(OCC)c(NS(=O)(=O)c2ccc3[nH]c(=O)ccc3c2)c1 | 8% (active) |
| Nc1nonc1C(=O)NCCNCc1cccc(Cl)c1Cl | 65% |
| CCS(=O)(=O)N1CCc2cc(C(=O)Nc3cc(C)cc(C)c3)ccc21 | 80% |
| Cc1ccc(CNC(=O)C(C)n2ccc3cc(S(=O)(=O)N4CCCC4)ccc32)cc1 (configuration not stated) | 102% |
| COCCCn1c(SCC(=O)N2CC(=O)Nc3ccccc32)nnc1-c1ccoc1C | 79% |
| CCOC(=O)c1cnc2c(C)cc(C)cc2c1NCCc1ccc(OC)c(OC)c1 | 66% |
| CCOC(=O)c1ccc(N2C(=O)c3n[nH]c(-c4ccco4)c3C2c2ccc(O)cc2)cc1 (configuration not stated) | 40% |
| O=C(Nc1ccccn1)c1cccs1 | 109% |
